Measured values: PubChem BioAssay AID1259312 (Keith Lab, Institute of Cancer Science, University of …, 2017)
The whole screen tested about 4,500 compounds, of which about 200 (4.4%) were called active.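 Rule for the calls: active = cell survival measured by absorbance rises more than 2.5-fold over infected cells without compound; inactive = the rest.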 Shown is part of a subset that was picked to be rich in actives.

Test: survival after telomere uncapping, modulators, primary screen, cell-based (AID 1259312);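 note: virus expresses mutant telomerase RNA that uncaps telomeres and kills cells; compound added 2 days after infection so exposure lasts 3 days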
Details: HCT116 + Ad-hTR-mut, MTT, 5 d; at 10 µM, stronger effect = higher value

SMILES | fold change
Cc1cccc2c1N(C(=O)c1ccc(-c3ccccc3)cc1)C(C)(C)c1ssc(=S)c1-2 | -1.16 (inactive)
N#CC1=C(N)n2c(s/c(=C/c3ccc(Cl)cc3Cl)c2=O)=C(C#N)C1c1ccc(Cl)cc1Cl (stereo not drawn) | 1.33 (inactive)
O=[N+]([O-])c1ccc(N2CCN(S(=O)(=O)c3cc(Cl)ccc3Cl)CC2)cc1 | 5.36 (active)
COc1ccc(S(=O)(=O)N2CCN(CCO)CC2)cc1 | -1.24 (inactive)
O=S(=O)(NCc1ccco1)c1ccc(Br)cc1 | 2.26 (inactive)
COc1ccc2nc(N=C(N)N)nc(C)c2c1 | 1.75 (inactive)
Nc1cccc(S(=O)(=O)N2CCCC2)c1 | -1.08 (inactive)
Clc1ccc(N=Cc2cccs2)cc1 | 1.21 (inactive)
COc1ccc(S(=O)(=O)N2CC(C)CC(C)C2)cc1 (stereo not drawn) | 3.34 (active)
O=C(Nc1ccc(Cl)cc1)Nc1ccc(Cl)cc1Cl | -2.79 (inactive)
CC(CC(=O)O)n1ccnc1 (stereo not drawn) | 1.78 (inactive)
O=c1[nH]snc1N1CCOCC1 | -1.16 (inactive)
O=[N+]([O-])c1ccc2nc(CSc3nc4ccc(Br)cc4[nH]3)[nH]c2c1 | 3.33 (active)
O=C(C[n+]1ccccc1)c1ccc(Br)cc1 | -1.26 (inactive)
N#Cc1c(C(F)(F)F)cc(-c2cccs2)[nH]c1=S | 4.58 (active)
O=C1c2ccccc2C(O)(O)C1(O)C1(O)C(=O)c2ccccc2C1(O)O (stereo not drawn) | -1.12 (inactive)
CCC(C)C(NC(C)=O)C(=O)O (stereo not drawn) | 1.28 (inactive)
CC(=O)Nc1sc2c(c1C#N)CCCC2 | 1.19 (inactive)
COc1ccc(C2C(C#N)=C(N)NC(C(C#N)C#N)=C2C#N)cc1OC (stereo not drawn) | -1.8 (inactive)
O=C(O)Cn1cc([N+](=O)[O-])cn1 | 2.02 (inactive)
CCCCNC(=O)OCCSC(=S)NCCC | 2.45 (inactive)
O=C(Nc1ccc(I)cc1)C1CC(=O)N(C2CCCCC2)C1 (stereo not drawn) | 2.18 (inactive)
O=C1c2ccccc2NC2(C(=O)Nc3ccccc32)N1CCOc1ccccc1 (stereo not drawn) | 1.15 (inactive)
O=C1C2C3CC(C(Br)C3Br)C2C(=O)N1c1ccc(Br)cc1 (stereo not drawn) | 1.06 (inactive)
CCCCCCCCCCCCCCCC(=O)O | 1.25 (inactive)
CCOC(=O)c1c(C)nn2cc(-n3cc([N+](=O)[O-])cn3)cnc12 | 5.25 (active)
O=C1C2C3c4ccccc4C(c4ccccc43)C2C(=O)N1c1ccc2ccccc2c1 (stereo not drawn) | 3.16 (active)

SMILES | fold change
CCCCCCCCCCCC(=O)Nc1nccs1 | -1.36 (inactive)
CC1=C(C(=O)OCC2CCCO2)C(c2ccc(C)o2)C2=C(CC(C)(C)CC2=O)N1 (stereo not drawn) | 2.87 (active)
N#CC1=C(N)Oc2ccc(N)cc2C12C(=O)Nc1ccccc12 (stereo not drawn) | 2.67 (active)
NC(=O)c1cc2ccccc2o1 | 2.76 (active)
O=S(=O)(NCc1ccc2c(c1)OCO2)c1ccc2oc3ccccc3c2c1 | 1.03 (inactive)
CNc1oc(/C=C/c2ccccc2)nc1S(=O)(=O)c1ccc(Cl)cc1 | -1.12 (inactive)
O=C(ON1C(=O)CCC1=O)ON1C(=O)CCC1=O | -1.28 (inactive)
O=C1N=C(N2CCCC2)S/C1=C\c1ccc(Cl)cc1 | -1.52 (inactive)
Cc1cccn2c(=O)c(C=O)c(Nc3cccc(Cl)c3)nc12 | -1.44 (inactive)
O=S(=O)(c1ccccc1)N1CCN(c2ccccc2)CC1 | -1.03 (inactive)
O=[N+]([O-])c1cccnc1NCCc1cccs1 | -2.56 (inactive)
Clc1ccc(N=Cc2cccc3ccccc23)nc1 | 1.13 (inactive)
Nc1nc(-c2ccc(Cl)c(Cl)c2)cs1 | 1.69 (inactive)
O=C(c1ccc(COc2ccc(Cl)cc2Cl)o1)n1cc(Br)cn1 | -1.16 (inactive)
CS(=O)(=O)Nc1ccc(F)cc1F | -1.21 (inactive)
Nc1ccc(S(=O)(=O)Nc2ccccc2)cc1 | -1.09 (inactive)
COc1ccc(-c2nn(CN3CCN(C(c4ccccc4)c4ccccc4)CC3)c(=S)n2C)cc1 | -1.05 (inactive)
Cc1cc(C)c2oc(-c3cc(N)ccc3Cl)nc2c1 | 1.24 (inactive)
O=S(=O)(c1ccc(Cl)cc1)N1CCCc2ccccc21 | 1.97 (inactive)
CCOC(=O)c1c(N)sc(C(=O)N2CCCCC2)c1C | -1.62 (inactive)
CCOC(=O)/C(=C\C1=CC=C([N+](=O)[O-])C1)NC(=O)c1cccc(C)c1 | 2 (inactive)
Oc1c(Br)cc(Br)cc1C=Nc1ccc(Br)cc1 | inactive
O=c1[nH]n2cc(-c3[nH]ncc3[N+](=O)[O-])cnc2c1[N+](=O)[O-] | 4.1 (active)
Clc1ccc(-c2nc3sc(-c4ccc(Cl)cc4Cl)nc3s2)c(Cl)c1 | -2.46 (inactive)
c1csc(-c2nc3sc(-c4cccs4)nc3s2)c1 | -2.65 (inactive)
CN(C)c1ccc(/C=C2/SC(=S)NC2=O)cc1 | 2.2 (inactive)
